According to PMC5540273 (PLoS ONE, 2017):
“And” between values parts separate entries of the source, which are not always exact repeats. Identical values can stand only once. Like-named read-outs stand apart in the source and are kept apart here.

Tests used:
MST1 = system: T1, MST1; conditions: concentration: 1 μM, replicates: in singlicate, n = 1
T1 construct: gene STK4

MST3 = system: T2, MST3; conditions: concentration: 1 μM, replicates: in singlicate, n = 1
T2 construct: gene STK24

MST4 = conditions: concentration: 1 μM, replicates: in singlicate, n = 1
MTOR = conditions: concentration: 1 μM, replicates: in singlicate, n = 1
MYLK2 = conditions: concentration: 1 μM, replicates: in singlicate, n = 1
MYLK4 = conditions: concentration: 1 μM, replicates: in singlicate, n = 1
MYLK = conditions: concentration: 1 μM, replicates: in singlicate, n = 1
MYO3A = conditions: concentration: 1 μM, replicates: in singlicate, n = 1
MST2 = system: T3, MST2; conditions: concentration: 1 μM, replicates: in singlicate; n = 1
T3 construct: gene STK3

MUSK = conditions: concentration: 1 μM, replicates: in singlicate, n = 1
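Further: KINOMEscan kinase panel screen.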

Row | SMILES | %Inh (MST1; 1 µM) | %Inh (MST3; 1 µM) | %Inh (MST4; 1 µM) | %Inh (MTOR; 1 µM) | %Inh (MYLK2; 1 µM) | %Inh (MYLK4; 1 µM) | %Inh (MYLK; 1 µM) | %Inh (MYO3A; 1 µM) | %Inh (MST1) [%] | %Inh (MST2) [%] | %Inh (MST3) [%] | %Inh (MST4) [%] | %Inh (MTOR) [%] | %Inh (MUSK) [%] | %Inh (MYLK2) [%] | %Inh (MYLK4) [%] | %Inh (MYLK) [%] | %Inh (MYO3A) [%] | %Inh (MUSK; 1 µM)
1 | Cl.Cl.Cl.Fc1ccc(-c2ncn(C3CCNCC3)c2-c2ccnc(Nc3ccccc3)n2)cc1 [SB-238039] | 82% and 69% | 12% and 46% | 44% and 0% | 22% and 0% | 43% and 30% | 6% and 0% | 0% and 22% | 4% and 10% |  |  |  |  |  |  |  |  |  |  | 
2 | CC(C)(CN)c1nc(-c2ccc(Cl)c(O)c2)c(-c2ccncc2)[nH]1.O=C(O)C(F)(F)F [SB-477794] | 0% and 11% | 0% and 1% | 11% and 1% | 35% and 17% | 0% and 5% | 0% and 6% | 1% and 21% | 25% and 59% |  |  |  |  |  |  |  |  |  |  | 
3 | Cc1c2ccc(N(C)c3ccnc(Nc4cccc(S(N)(=O)=O)c4)n3)cc2nn1Cc1ccccc1.Cl.Cl [GW787226] |  |  |  |  |  |  |  |  | 32 | 13 | 0 | 0 | 0 | 33 | 0 | 0 | 0 | 0 | 
4 | Nc1nc(-c2ccc3c(N)n[nH]c3c2)cc(N2CCCC2)n1 [GSK2227430] |  |  |  |  |  |  |  |  | 0 | 0 | 0 | 0 | 0 | 0 | 0 | 2 | 9 | 0 | 
5 | CNc1ncnc2[nH]ncc12 [SKF-18355] |  |  |  |  |  |  |  |  | 36 | 0 | 0 | 0 | 17 | 14 | 3 | 5 | 0 | 0 | 
6 | Cc1c(Cn2c(C)nn3c(=O)cc(N4CCOC(C)C4)nc23)cccc1C(F)(F)F (stereo not drawn) [GSK2344444] |  |  |  |  |  |  |  |  | 0 | 0 | 2 | 0 | 28 | 0 | 8 | 1 | 0 | 7 | 
7 | O=C(NOCC1CC1)c1ccc(F)c(F)c1Nc1ccc(I)cc1Cl |  |  |  |  |  |  |  |  | 0 | 0 | 4 | 0 | 28 | 0 | 0 | 0 | 0 | 0 | 
8 | COc1cc(Nc2nccc(N3CCC(NC(=O)c4cccc(NC(C)=O)c4)C3)n2)cc(OC)c1OC (stereo not drawn) [GSK1379754] |  |  |  |  |  |  |  |  | 12 | 7 | 0 | 0 | 7 | 12 | 17 | 2 | 14 | 5 | 
9 | COc1ccc(CNC(=O)NC2CCN(c3ccnc(Nc4ccc(OC)cc4)n3)C2)cc1 (stereo not drawn) [GSK1379727] |  |  |  |  |  |  |  |  | 0 | 0 | 0 | 0 | 13 | 7 | 8 | 0 | 22 | 18 | 
10 | COc1cc2ncn(-c3cc(OCc4sccc4Cl)c(C(N)=O)s3)c2cc1OC [GSK448459] |  |  |  |  |  |  |  |  | 21 | 68 | 0 | 0 | 11 | 7 | 31 | 72 | 37 | 12 | 
11 | COc1ccc(S(=O)(=O)NC2CCN(c3cc(C)nc(Nc4cccc(C#N)c4)n3)CC2)cc1.O=C(O)C(F)(F)F [GSK1653539] |  |  |  |  |  |  |  |  | 0 | 0 | 13 | 0 | 28 | 0 | 0 | 0 | 3 | 17 | 
12 | O=C(NCCNc1ccnc(Nc2ccc(F)cc2)n1)c1cc2ccccc2s1 [GSK1379874] |  |  |  |  |  |  |  |  | 0 | 0 | 0 | 0 | 8 | 0 | 0 | 0 | 15 | 0 | 
13 | Cc1cccc(Cn2ccn3c(=O)cc(N4CCOCC4)nc23)c1 [GSK2297542] |  |  |  |  |  |  |  |  | 7 | 0 | 23 | 0 | 17 | 2 | 4 | 6 | 41 | 11 | 
14 | CC(C)Oc1ccc2c(-c3ccnc(Nc4ccc(N5CCN(C)CC5)cc4)n3)cnn2n1 [GW696155] |  |  |  |  |  |  |  |  | 0 | 0 | 59 | 16 | 27 | 42 | 61 | 99.6 | 17 | 30 | 
15 | Cn1cc(-c2ccc3c(c2)CCN3C(=O)Cc2ccccc2Cl)c2c(N)ncnc21 [GSK2608885] |  |  |  |  |  |  |  |  | 95.3 | 64 | 30 | 13 | 8 | 29 | 8 | 2 | 12 | 34 | 
16 | CCc1ccnc(/C=C/c2n[nH]c3cc(Sc4ccccc4C(=O)NC)ccc23)c1 |  |  |  |  |  |  |  |  | 6 | 36 | 19 | 4 | 12 | 0 | 0 | 0 | 0 | 0 | 
17 | NCCNS(=O)(=O)c1ccc(-c2ccnc3[nH]ccc23)cc1 [GSK977617] | 26% and 0% | 27% and 17% | 13% and 0% | 29% and 12% | 75% and 42% | 99.9% and 99.7% | 74% and 59% | 37% and 16% |  | 0 |  |  |  |  |  |  |  |  | 30% and 35%
18 | Fc1ccc(-c2ncn(CCCN3CCOCC3)c2-c2ccccn2)cc1 [SB-211742] |  |  |  |  |  |  |  |  | 2 | 32 | 9 | 0 | 27 | 0 | 3 | 0 | 0 | 0 | 
19 | COc1ccc(Nc2nccc(N3CCC(NC(=O)Nc4cc(C)ccc4C)C3)n2)cc1 (stereo not drawn) [GSK1379741] |  |  |  |  |  |  |  |  | 0 | 1 | 0 | 0 | 11 | 0 | 0 | 0 | 0 | 0 | 
